Bioassay records as filed in PubChem BioAssay.
AmpC inh no det = blocks E. coli AmpC beta-lactamase in absence of detergent | Potency, µM (series often up to 28.7 µM) | AmpC nitrocefin hydrolysis, absorbance 480 nm, no detergent | 71,000 tested, 1.8% active
Target sequence (P00811 whole entry, looked up): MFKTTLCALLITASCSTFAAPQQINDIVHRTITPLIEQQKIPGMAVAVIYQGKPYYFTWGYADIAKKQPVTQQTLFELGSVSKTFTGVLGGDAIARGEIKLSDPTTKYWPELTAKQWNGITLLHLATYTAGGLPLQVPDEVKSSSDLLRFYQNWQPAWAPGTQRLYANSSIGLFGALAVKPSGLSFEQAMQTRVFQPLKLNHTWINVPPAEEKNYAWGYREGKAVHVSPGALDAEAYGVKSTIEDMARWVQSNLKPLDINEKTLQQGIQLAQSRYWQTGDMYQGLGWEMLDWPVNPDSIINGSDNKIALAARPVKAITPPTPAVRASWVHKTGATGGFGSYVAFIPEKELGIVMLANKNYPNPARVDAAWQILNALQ
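AmpC in 20 mM phosphate buffer pH 7.0 was preincubated 15 min at room temperature with compounds. Nitrocefin (800 uM stock) was then added and hydrolysis followed at 480 nm every 20 s for 4 min.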
SmPrx2 inh = blocks S. mansoni peroxiredoxin 2 enzymatic activity. S. mansoni Prx2 activity coupled to TGR/GSH (TGR is thioredoxin glutathione reductase), NADPH fluorescence loss, qHTS. Potency, µM. 65,000 tested, 0.07% active
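Enzyme mix: 100 uM NADPH, 25 nM TGR, 700 uM GSH, 50 nM Prx2 in 100 mM phosphate pH 7.4, 10 mM EDTA, 0.01% Tween-20. 15 min RT with compound; NADPH/GSH added, H2O2 starts reaction; NADPH fluorescence read 8 min.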
AmpC det inh = blocks E. coli AmpC beta-lactamase in presence of detergent. AID 584. Potency, µM (top dose mostly 28.7 µM). P00811. 71,000 tested, 0.09% active. purified AmpC, nitrocefin hydrolysis with detergent; active means well fitted curve in the direction sought with a large enough effect; inconclusive means small, poorly fitted or top-dose-only effect
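E. coli AmpC (5.3 nM) in 20 mM phosphate pH 7.0 with 0.01% Triton X-100, preincubated 15 min RT with compound; nitrocefin (2 uL of 800 uM stock) hydrolysis followed by 480 nm absorbance every 20 s over 4 min.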
LT uptake inh = anthrax lethal toxin internalization inhibition; Cells, anthrax lethal toxin internalization, FRET ratio (460/530); Potency, µM (top dose mostly 40 µM), hits mostly inhibitors; 70,000 tested, 0.67% active; further: nearly all actives have a fitted effect of over 50% in size
Of the large screens only hits and unclear results are named; the others gave an inactive call; ! = not active in a repeat; [ ] = another dose, or the depositor's remark. An excerpt weighted towards active compounds, which were near 2.4% of everything screened. Unless noted, the call rests on the fitted dose curve.

CCNc1ncc2nc(CCc3ccccc3)c(=O)n(-c3ccccc3)c2n1	LT uptake inh inconclusive
O=C(Cn1ncc2c(=O)oc3ccccc3c21)N1CCCc2ccccc21	none
O=C(CN1CCCCC1)Nc1ccc(S(=O)(=O)N2CCCCCC2)cc1	none
CC(CN(C)Cc1ccccc1)OC(=O)C1COc2ccccc2O1 (stereo not given)	AmpC inh no det 4µM[single pt active]
Cn1c(=O)oc2cc(S(=O)(=O)N3CCC(C(=O)NCc4cccs4)CC3)ccc21	AmpC inh no det 3.2µM[single pt active]
O=C(NCCCN1CCOCC1)c1c(O)c2ccccc2[nH]c1=O	none
C/C(CCN1CCCCc2nc(C)c(C)cc21)=N\OC[C@@H](C)[C@H](OCc1ccccc1)C(C)C	none (no result: AmpC inh no det, SmPrx2 inh, AmpC det inh)
CN(C)CCNc1oc(-c2ccccc2F)nc1C#N	AmpC inh no det 4µM[single pt active]
O=C(Cc1c[nH]c2ccccc12)Nc1nc2ccccc2[nH]1	AmpC inh no det 7.94µM
CCOC(=O)CN1C2=NCCN2c2ccccc21	none
O=C(C1CCCN1S(=O)(=O)c1cccc2cccnc12)N1CCc2ccccc2C1 (stereo not given)	AmpC inh no det 4µM[single pt active]
O=C(NCCN1C(=O)C2C3C=CC(C3)C2C1=O)Nc1cccnc1 (stereo not given)	AmpC inh no det 3.98µM[single pt active], LT uptake inh inconclusive
NS(=O)(=O)c1cc([C@@]2(O)NC(=O)c3ccccc32)ccc1Cl	none
Cc1ccc2oc(-c3cccc(NC(=O)C4CCCO4)c3)nc2c1 (stereo not given)	none
COc1ccc(C2CC(c3ccccc3C)n3nc(N)nc3N2)cc1 (stereo not given)	AmpC inh no det 3.98µM[single pt active]
NC(=O)CN1CCN(C(=O)NC2CCCCC2)CC1	AmpC inh no det 3.2µM[single pt active]
Clc1ccc(Cl)c(Cl)c1Cl	none (no result: SmPrx2 inh)
CN(C)c1ccc(-c2cncnc2NCCc2cnc[nH]2)cc1	none
CCNc1ncc2nc(-c3ccc(Cl)cc3)c(=O)n(-c3ccccc3)c2n1	LT uptake inh inconclusive
CC(=O)OC1c2ccccc2C(=O)N1c1ccccc1C (stereo not given)	AmpC inh no det 3.98µM[single pt active]
COc1ccc(-c2nc(CS(=O)CC(=O)NCc3cccnc3)c(C)o2)cc1 (stereo not given)	AmpC inh no det 3.2µM[single pt active]
O=C(C1CCN(S(=O)(=O)c2cccc3cccnc23)CC1)N1CCCC1	none
O=C(Cc1ccccc1)Nc1nc2ccccc2[nH]1	none
CCN(CC)S(=O)(=O)c1ccc(-c2nnc3sc4cccc(C)c4n23)cc1	AmpC inh no det 4µM[single pt active], LT uptake inh inconclusive
CC(C)(C)NC(=O)C1CCCN(S(=O)(=O)c2cccc3cccnc23)C1 (stereo not given)	AmpC inh no det 4µM[single pt active]
N[C@@H](Cc1cc(-c2ccc(Cl)cc2Cl)cc(CP(=O)(O)O)c1O)C(=O)O	AmpC inh no det inconclusive, AmpC det inh 16µM, LT uptake inh inconclusive
COc1cccc(-c2nccc(NCCc3c[nH]c4ccc(OC)cc34)n2)c1	LT uptake inh 12.6µM
COc1cccc(-c2nc(NCc3cccnc3)c3ccccc3n2)c1	AmpC inh no det inconclusive, AmpC det inh 13µM
COCCNC(=O)c1ccc(CS(=O)(=O)c2c(Cl)cccc2Cl)o1	none
O=C(Nc1cccc(F)c1)N1CCC2(CCNCC2)CC1	none
O=S(=O)(c1ccc2c(c1)OCCO2)N1CCC(c2nc3ccc(Cl)cc3[nH]2)CC1	LT uptake inh 13µM
CCN1C(=O)[C@@H]2[C@H]3C(=CC[C@@H]2C1=O)C1(OCCCO1)[C@H]1O[C@@H]1[C@H]3O	none (no result: AmpC inh no det, SmPrx2 inh, AmpC det inh)
COc1cc2[nH]c(=O)c(C(=O)NCCCN3CCCCC3)c(O)c2cc1OC	LT uptake inh 12.6µM
Cc1noc(C)c1S(=O)(=O)N1CCCC(C(=O)N2CCN(C3CCCCC3)CC2)C1 (stereo not given)	AmpC inh no det 4µM[single pt active]
CCOC(=O)C1CCN(CC(O)COc2ccc(C(C)(C)C)cc2)CC1 (stereo not given)	none
C/C=C\C1=C(CO)[C@H](O)[C@H]2OC2[C@@H]1O (stereo not given in full)	none (no result: AmpC inh no det, SmPrx2 inh, AmpC det inh)
COC(=O)NC(c1ccc(F)cc1)C(C(C)=O)C(=O)OC (stereo not given)	none (no result: AmpC inh no det, SmPrx2 inh, AmpC det inh)
COc1ccc(C(=O)Nc2cccc(C)c2)cc1S(=O)(=O)N1CCOCC1	none
Cc1ccc2c(c1)-c1c(cnn1CC(=O)O)CO2	none
CCN(CC)S(=O)(=O)c1ccc(NC(=O)Cn2c(=O)sc3ccccc32)cc1	AmpC inh no det inconclusive
O=C(Nc1ccccc1-c1nc2ccccc2o1)c1ccc2c(c1)OCCO2	none
CCOC(=O)N1CCC(Nc2c(OCC)c(=O)c2=O)CC1	AmpC inh no det 4µM[single pt active]
CCCC/C(C)=C/[C@@H](NP(=O)(c1ccccc1)c1ccccc1)c1ccccc1	LT uptake inh 10µM (no result: SmPrx2 inh)
O=c1cc(-c2ccccc2Cl)c2c([nH]1)CCC2	AmpC inh no det 4µM[single pt active]
Cn1c(=O)cnc2cnc(Nc3ccccc3)nc21	none
CN(C)CCCO[C@H]1[C@@H]2OC(C)(C)O[C@@H]2O[C@@H]1[C@H](O)CO	none
O=C(CSc1nc(-c2ccc(F)cc2)cs1)NC(=O)NCc1ccco1	AmpC inh no det 3.16µM
COc1ccc(S(=O)(=O)Cc2ccc(C(=O)NCc3ccccn3)o2)cc1	AmpC inh no det 3.98µM[single pt active], LT uptake inh inconclusive
OCCNc1ncnc2c1ncn2[C@@H]1O[C@@H](CO)[C@H](O)[C@@H]1O	none
N#CCCn1c(=O)c(-c2cccs2)nc2cnc(OCc3ccccc3)nc21	LT uptake inh inconclusive
Nc1nc(C(=O)N2CCOCC2)nn1C(=O)c1ccc(Cl)cc1	AmpC inh no det 4µM[single pt active]
O=C1CCc2cc(S(=O)(=O)NC(Cc3ccccc3)C(=O)NC3CCCC3)ccc2N1 (stereo not given)	AmpC inh no det 3.98µM[single pt active]
Cc1ccc(S(=O)(=O)N(CC(O)CN2CCCCC2)c2ccccc2)cc1 (stereo not given)	AmpC inh no det 3.98µM[single pt active]
CCc1ccccc1S(=O)(=O)Cc1ccc(C(=O)NCc2ccc3c(c2)OCO3)o1	AmpC inh no det 3.98µM[single pt active], LT uptake inh inconclusive
CN(C)CCCn1cc(C2=C(c3c[nH]c4ccccc34)C(=O)NC2=O)c2ccccc21	LT uptake inh 0.398µM
O=C(NCc1cccnc1)c1cnn2ccccc12	AmpC inh no det 4µM
CC1CCC(C(C)C)C(OC(=O)COC(=O)c2ccc(=O)[nH]c2)C1 (stereo not given)	LT uptake inh 12.6µM
CCNc1nc(C)cc(COC)c1C#N	none (no result: SmPrx2 inh)
Cc1ccccc1CNc1nc(N)n(-c2ccccc2)n1	AmpC inh no det 3.98µM[single pt active]
CCc1cccc(OCC(=O)Nc2ccc(S(=O)(=O)Nc3onc(C)c3C)cc2)c1	AmpC inh no det 3.98µM[single pt active]
O=C(N1CCOCC1)N1CCN(c2ccccc2F)CC1	AmpC inh no det 4µM[single pt active]
O=C1/C(=C/Nc2ccc3c(c2)OCO3)CCc2ccccc21	LT uptake inh 7.94µM (no result: SmPrx2 inh)
CC(=O)c1cccc(NC(=O)c2cnn3ccccc23)c1	AmpC inh no det 4µM[single pt active]
O=C(O)c1ccccc1NCn1c(=S)sc2ccccc21	none
